Among all 320,000 compounds or so, about 1,300 (0.41%) were called active. Inconclusive results (about 3%) are left out. No rule for the calls is given here. A selection follows. Results with a measured potency or affinity are listed apart.

This assay in a line: growth inhibition of non-replicating M. tuberculosis (AID 488890).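 Also: plate controls were DMSO cells for no effect and high antibiotic wells for full effect.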 To be noted: Mycobacterium tuberculosis non-replicating, at 25 µM, stronger effect = higher value.
As usually defined, the inhibition is the drop in the measured response relative to a control, in per cent. Take `O=C(NC1CCCCC1)C(c1cccnc1)N(C(=O)c1ccc(Cl)nc1)C1CCCCC1` (stereo not drawn): the inhibition turned out to be 20.7%.

Take `O=C(NC(=S)Nc1ccc2[nH]c(=O)[nH]c2c1)c1ccccc1[N+](=O)[O-]`: the inhibition was -4.02%.

For the compound `CCNC(=O)CSc1nnc(-c2ccccc2)n1-c1ccc(OCC)cc1`, the inhibition came out at 12%.

`O=C1CSC(=Nc2cccc([N+](=O)[O-])c2)N1`: the inhibition was found to be 17.5%.

In the case of `O=C(COC(=O)c1ccc(Br)o1)NCCNC(=O)COC(=O)c1ccc(Br)o1`, the inhibition amounted to 0.38%.

Take `O=C(OCC(=O)N1CCCC1)c1cccc(Br)c1`: the inhibition amounted to 67.8%.

`O=C(COC(=O)c1ccc([N+](=O)[O-])o1)NCCCc1ccccc1`: the inhibition stood at 73.4%.

As to `O=C(OCC(=O)N1CCCC1)c1cc([N+](=O)[O-])ccc1Cl`, the inhibition was 67.6%.

On to `Nc1cccc(CP(=O)(c2ccccc2)c2ccccc2)c1`, for which the inhibition stood at 1.01%.

As for `COc1cc(NC(=O)c2ccccc2-n2cnnn2)cc(OC)c1`, the inhibition stood at 10.3%.

As to `COc1ccc(C2C(C(C)=O)=C(O)C(=O)N2c2ccc(Br)cc2)cc1` (stereo not drawn), the inhibition was 29.9%.

As for `COC(=O)CSc1nnc(-c2ccncc2)o1`, the inhibition is -0.32%.

For `COC(=O)c1ccc(CSc2nnc(-c3ccncc3)n2Cc2ccccc2)o1`, the inhibition worked out at 12.6%.

As to `Cc1ccc(OCC(=O)OC(C)C(=O)NC2CCCCC2C)cc1C` (stereo not drawn), the inhibition came to 65.7%.

With `Cc1c(C(=O)NCc2ccccc2CN2CCCC2)oc2ccc(F)cc12`, the inhibition was determined as 42%.

Take `COc1ccc(OC)c(NC(=O)c2nc3ccccc3s2)c1`: the inhibition was -0.73%.

As to `O=C(NCc1ccco1)c1cccnc1-c1nc2ccccc2s1`, the inhibition is 27.7%.

Consider `Cc1nc(C)c(C(=O)Nc2ccccc2)s1`, for which the inhibition is -13.4%.

On to `O=C(NCc1ccccc1)c1nc2ccccc2s1`, for which the inhibition came out at 79.5%.

As to `Cc1nc(Cl)sc1C(=O)Nc1ccccc1`, the inhibition was -6.17%.

Consider `COc1ccc(NC(=O)Nc2nc3ccccc3s2)cc1`, for which the inhibition was -4.36%.

On to `CN(C(=O)COC(=O)CSc1cc(Cl)ccc1Cl)c1c(N)n(Cc2ccccc2)c(=O)[nH]c1=O`, for which the inhibition worked out at 7.95%.

For `COc1ccc(CC2C(=O)OC(C)(C)OC2=O)c(Cl)c1OC`, the inhibition was -14.3%.

With `CCCC1=C(C(=O)OCC)C(c2cccnc2)n2nc(C)nc2N1` (stereo not drawn), the inhibition was -11.9%.

For the compound `COCCn1c(=O)c2c(nc3n2CC(C)CN3CCc2ccccc2)n(C)c1=O` (stereo not drawn), the inhibition worked out at 22.9%.

Consider `Cc1[nH]c(=O)[nH]c(=O)c1S(=O)(=O)N1CCN(c2ccccc2F)CC1`, for which the inhibition was -5.44%.

As to `COc1ccc(OC)c(C(=O)c2oc3ccccc3c2NC(C)=O)c1`, the inhibition was -5.83%.

Turning to `CCOC(=O)c1sc(=S)n(-c2ccc3c(c2)OCO3)c1N`, the inhibition is 1.96%.

Take `N/C(=N\OC(=O)c1ccc(Cl)cc1)c1ccccn1`: the inhibition amounted to 28.3%.

As for `N/C(=N\OC(=O)c1ccc(Cl)cc1)c1ccc(Cl)cc1`, the inhibition was 69.9%.

Regarding `N/C(=N\OC(=O)c1ccccc1Cl)c1ccccn1`, the inhibition is -3.97%.

As to `N/C(=N\OC(=O)c1ccccc1Cl)c1cccc([N+](=O)[O-])c1`, the inhibition was found to be 66.7%.

In the case of `C=CCOC(=O)c1cn(CC)c2nc(C)ccc2c1=O`, the inhibition was -10.5%.

For `CCOC(=O)C1(Cc2cccc(Cl)c2)CCCN(C(=O)c2ccoc2C)C1` (stereo not drawn), the inhibition came to 33.8%.

In the case of `CCOC(=O)NC(CC(=O)O)c1ccc(OC)cc1` (stereo not drawn), the inhibition is -4.02%.

In the case of `CCn1c(C)nc2cc(C(=O)N/N=C/c3ccc(N4CCOCC4)cc3)ccc21`, the inhibition was determined as 33%.

As for `CN1CCN(C2Cc3ccccc3Sc3ccc(Cl)cc32)CC1` (stereo not drawn), the inhibition was 76.8%.

As for `c1ccc2c(c1)CC(N1CCCCC1)c1ccccc1S2` (stereo not drawn), the inhibition worked out at 72.9%.

Consider `CCOC(=O)C1(Cc2ccc(OC)cc2)CCN(C(=O)c2cncs2)CC1`, for which the inhibition is -27.1%.

Turning to `CCOC(=O)c1ccc(NC(=O)NCc2ccncc2)cc1`, the inhibition amounted to 15.4%.

Turning to `CCc1ccc(N2C(=O)c3cc(N4CCOCC4)c([N+](=O)[O-])cc3C2=O)cc1`, the inhibition stood at 1.14%.

`O=[N+]([O-])c1ccc(CSc2nnc3ccccn23)cc1`: the inhibition is 1.79%.

For the compound `CCc1ccc(NC(=O)CCCn2nc(CC)n3c(cc4occc43)c2=O)cc1`, the inhibition was 21.1%.

Turning to `CSc1ccc(CCNC(=O)CCc2nnc3ccc(N4CCC5(CC4)OCCO5)nn23)cc1`, the inhibition was 11.6%.

As for `O=c1c2ccccc2nc(-c2ccc([N+](=O)[O-])cc2)n1-c1ccccc1`, the inhibition is -1.75%.

Regarding `Cc1ccc(-c2nc3ccc(Cl)cc3c(=O)n2O)cc1`, the inhibition worked out at 69.6%.

For `O=C(Nn1c(-c2ccc(Br)cc2)nc2ccccc2c1=O)c1ccc([N+](=O)[O-])cc1`, the inhibition was 20.4%.

On to `Cc1nc2ccc(Cl)cc2c(=O)n1-c1ccc([N+](=O)[O-])cc1`, for which the inhibition worked out at 36.5%.

Consider `Nn1c(-c2ccccc2)nc2cc(Cl)ccc2c1=O`, for which the inhibition was -0.74%.

For the compound `Cc1nc2ccc([N+](=O)[O-])cc2c(=O)n1Cc1ccc(Br)cc1`, the inhibition is -9.44%.

`Cc1nc2ccc([N+](=O)[O-])cc2c(=O)n1Cc1ccc(Cl)cc1`: the inhibition was -5.97%.

For the compound `COc1ccccc1-c1nc2ccc(Cl)cc2c(=O)n1O`, the inhibition is 11.4%.

As to `CCCNC(=O)c1ccc(Cn2c(=S)[nH]c3c([nH]c4ccc(OC)cc43)c2=O)cc1`, the inhibition is -43.9%.

`CC1Cc2cc(S(=O)(=O)N3CCN(c4ccccc4F)CC3)ccc2N1C(=O)C1CC1` (stereo not drawn): the inhibition was 31.8%.

Consider `CC1Sc2ccc(S(=O)(=O)CCC(=O)N3CCN(c4ccccc4)CC3)cc2NC1=O` (stereo not drawn), for which the inhibition was determined as 12.1%.

Regarding `COC(=O)C1=C(C)NC(=O)CC1c1cc2c(cc1Br)OCO2` (stereo not drawn), the inhibition is -0.49%.

Turning to `Cc1ccccc1C(=O)N1CCN(c2ncccn2)CC1`, the inhibition was -10.1%.

On to `CCOC(=O)c1ccc(S(=O)(=O)NC2CC2)cc1`, for which the inhibition was determined as 0.31%.

For `COc1ccc(COC(=O)CN2C(=O)NC3(CC(C)CC(C)(C)C3)C2=O)cc1F` (stereo not drawn), the inhibition amounted to 7.47%.

Turning to `CC(C)C[C@H](NC(=O)c1nc[nH]c1C(=O)NCCCCCN)C(=O)OCc1ccccc1`, the inhibition was 18.5%.

In the case of `CCN(CC(=O)Nc1ccc(OC)cc1)C(=O)c1cc2c(s1)CCCCC2`, the inhibition turned out to be 12.4%.

As for `CSc1nnc(SCC(=O)Nc2ccc3[nH]c(=O)[nH]c3c2)s1`, the inhibition is -17%.

`COc1ccccc1NC(=O)CN1C(=O)COc2ccc(S(=O)(=O)N3CCC(C)CC3)cc21`: the inhibition came out at 9.4%.

With `O=S(=O)(c1cccc2nsnc12)N1CCc2ccccc2C1`, the inhibition turned out to be 3.1%.

As for `Clc1ccc(SCCCN2CCCCC2)cc1`, the inhibition was 5.39%.

As to `CC1CCCN(CCOCCSc2ccccc2)C1` (stereo not drawn), the inhibition was 13.4%.

Consider `COc1ccc(S(=O)(=O)N2CCCC(C(=O)NC3CCCCC3)C2)cc1` (stereo not drawn), for which the inhibition is -6.21%.

Take `CCOC(=O)CN(C#N)c1nc(C)cc(C)n1`: the inhibition came to 1.75%.

For the compound `COC(=O)CN(C#N)c1nc(OC)nc(N(C)C)n1`, the inhibition was found to be 2.2%.

On to `COc1ccc(Cl)cc1C(=O)Nc1nc2ccccc2[nH]1`, for which the inhibition was found to be 62.4%.

Turning to `CCOc1ccccc1OCCCC(=O)Nc1nc2ccccc2[nH]1`, the inhibition was found to be 12.7%.

As to `CN(c1cccc(Cl)c1)S(=O)(=O)c1cccc(C(=O)Nc2nc3ccccc3[nH]2)c1`, the inhibition was 7.4%.

Consider `O=C(COc1cccc2ccccc12)Nc1cc(Cl)ccc1C(=O)O`, for which the inhibition worked out at 69.4%.

As for `O=C(COc1ccccc1)Nc1nc2ccccc2[nH]1`, the inhibition worked out at 75.5%.

In the case of `O=C(COc1ccccc1C(=O)O)Nc1cccc2ccccc12`, the inhibition came to 15.8%.

`CCOc1ccccc1OCC(=O)Nc1nc2ccccc2[nH]1`: the inhibition is 34.2%.

Consider `COc1ccc(C(=O)Nc2nc3ccccc3[nH]2)cc1OC`, for which the inhibition came to 22.2%.

`CCN(CC)S(=O)(=O)c1ccc(NC(=O)c2cccs2)cc1`: the inhibition is -5.05%.

Take `O=C(COc1ccccc1C(=O)Nc1ccccc1)c1ccc(F)cc1`: the inhibition was 2.88%.

For the compound `Cc1sc(NC(=O)C2CSC3(C)CCC(=O)N23)nc1-c1ccc(F)cc1` (stereo not drawn), the inhibition stood at 23.3%.

`CNC(=O)C1CCC(=O)N1Cc1ccccc1Cl` (stereo not drawn): the inhibition was -5.58%.

For `Cc1[nH]c2ccccc2c1CC#N`, the inhibition was -7.72%.

In the case of `COC(=O)CNC(=O)COC(=O)/C=C/c1cccs1`, the inhibition is -8.45%.

Take `COc1ccc(/C=C2\N=C(C(C)(C)C)OC2=O)c(OC)c1`: the inhibition came to 64.4%.

For the compound `CN(C)c1ccc(C=C2C(=O)OC(C)(C(C)(C)C)OC2=O)cc1` (stereo not drawn), the inhibition is -8.32%.

Take `CCN(C[C@H]1N[C@@](C)(C(=O)OC)[C@H]2C(=O)N(C)C(=O)[C@@H]12)C(=O)C1CCCCC1`: the inhibition is 1.05%.

Turning to `CS(=O)(=O)Nc1ccccc1C(=O)NC1CC2CCC1C2` (stereo not drawn), the inhibition was -26.9%.

`COc1ccc(NC(=O)Cn2c(=O)n(CC3CCCO3)c(=O)c3cc(OC)c(OC)cc32)cc1OC` (stereo not drawn): the inhibition came to 3.8%.

Take `COC(=O)c1ccccc1OCCOCCOc1cccc2cccnc12`: the inhibition is -0.9%.

As for `O=C(c1ccc(Cl)cc1)N1CCCCC(Sc2nnc(-c3ccc4c(c3)OCO4)o2)C1=O` (stereo not drawn), the inhibition amounted to 17.2%.

Turning to `O=C1OCCC1Sc1nnc(-c2ccc3c(c2)OCO3)o1` (stereo not drawn), the inhibition came out at 0.17%.

For the compound `Cc1ccc(S(=O)(=O)N(C)C)cc1-n1c(SCC(=O)Nc2ccc(F)cc2)nc2ccccc2c1=O`, the inhibition worked out at 26.8%.

Regarding `CC(=O)/C=C\c1ccccc1OC(=O)c1cc2ccccc2oc1=O`, the inhibition was determined as 18%.

Regarding `COC(=O)c1ccccc1OC(=O)c1cc2ccccc2oc1=O`, the inhibition was 17.4%.

With `Cc1ccc(NC(=O)C2(S(=O)(=O)c3ccc(C)cc3)CC2)cc1`, the inhibition was found to be 7.01%.

For `CCCCOc1ccc(C(=O)NCC(=O)NNC(=O)c2ccco2)cc1`, the inhibition is 9.92%.

On to `COc1ccc(C(=O)NC(=S)NNC(=O)c2ccco2)cc1`, for which the inhibition was 78.5%.

For `CCCOc1ccc(C(=O)Nc2ccc(NC(=O)c3cccs3)cc2)cc1`, the inhibition is -8.66%.

On to `CCCC(=O)Nc1ccc(C(=O)NNC(=S)NC(=O)c2cccs2)cc1`, for which the inhibition was -6.93%.

With `c1cnc2c(OCc3cn4cccnc4n3)cccc2c1`, the inhibition came out at 24.9%.

Consider `CCC(C(=O)NCc1ccco1)N(C(=O)CNS(=O)(=O)c1ccccc1)C1CCCCC1` (stereo not drawn), for which the inhibition is 18.4%.

As to `COc1ccc(-n2c(SCC(=O)O)nnc2-c2ccc(NC(=O)c3ccccc3)cc2)cc1`, the inhibition is 9.48%.

Take `CC(=O)CSc1nnc(Cc2ccc([N+](=O)[O-])cc2)o1`: the inhibition was found to be 70.9%.

As to `CCCc1nnc(-c2cc(OC)c(OC)c(OC)c2)o1`, the inhibition was found to be 7.1%.

With `CCOc1ccc(-c2nnc(-c3ccc(OC)cc3)o2)cc1`, the inhibition was 53.7%.

As for `COc1ccc(-c2ccc(-c3nnc(Cc4ccc(OC)c(OC)c4)o3)cc2)cc1`, the inhibition worked out at 15.8%.

With `COc1ccc(-c2nnc(SCc3cc(C)cc(C)c3)o2)cc1`, the inhibition was determined as 42.9%.

For the compound `COc1ccc(-c2nnc(SCC#N)o2)cc1`, the inhibition turned out to be 65.7%.

`COc1ccc(NCc2nnc(-c3ccccc3)o2)cc1`: the inhibition is 69.4%.

As to `Cc1nnc(SCc2ccc([N+](=O)[O-])cc2)o1`, the inhibition worked out at 16.4%.

As for `Cn1c(=O)c(=O)n(C)c2cc(S(=O)(=O)N3CCOCC3)ccc21`, the inhibition was -6.34%.

With `COC(=O)c1cc(S(=O)(=O)NCc2ccccc2Cl)c[nH]1`, the inhibition was -3.81%.

`Cc1ccc2c(c1)N(S(=O)(=O)c1ccc(CN3C(=O)c4cccnc4C3=O)cc1)CCO2`: the inhibition is 15.3%.
